Experimental data as given in PubChem BioAssay (EPA / NIEHS).
Active and inactive are the calls of the source. How the source made its calls: active means hit-call score of the fitted dose curve at least 0.9, where 1 is the maximum; inactive means score below 0.9.

read-out: Pro-epidermal growth factor (Homo sapiens) (UniProt P01133); assay: LTEA_HepaRG_EGF: Life Technologies and Expression Analysis (LTEA) Assay for Epidermal growth factor (EGF) using HepaRG (AID 2283489); settings: mRNA level, 48 h; actives raise or lower the signal
Procedure: LTEA_HepaRG is a cell based, multiplexed-readout assay that uses HepaRG, a human liver cell line, with measurements taken at 48 hours after chemical dosing on a 96-well plate.LTEA_HepaRG_EGF is one of 102 assay component(s) measured in the LTEA HepaRG cell culture assay. It is a marker of Cell proliferation, survival, death.Data from the assay component LTEA_HepaRG_EGF was analyzed into 1 endpoint. This assay endpoint, LTEA_HepaRG_EGF, was analyzed with bidirectional fitting relative to DMSO as the negative control and baseline of activity. Using a type of inducible reporter, measures of mRNA induction for gain or loss-of-signal activity can be used to understand regulation of transcription factor activity. To generalize the intended target to other relatable targets, this assay endpoint is annotated to the growth factor intended target family, where the subfamily is EGF-like domain.
A total of 1060 chemcials from the ToxCast library were tested in eight-point concentration-response experiments. Cell culture and cytotoxicity assays were conducted at Thermo Fisher Scientific's Custom Services facility (Madison, WI). A single lot of human HepaRG cells (Thermo Fisher Scientific, Frederick, MD) was used for the cell culture experiments. 96-well format collagen type I coated plates of human HepaRG cells were prepared using established methods. Briefly, cryopreserved HepaRG cells were thawed, plated at a density of approximately 100,000 cells/well in HepaRG Thaw, Plate, and General Purpose media (HPRG770, Thermo Fisher Scientific), and incubated for 48 hours. 0.5% DMSO was selected as vehicle control to balance the requisite need of DMSO in HepaRG cultures to maintain differentiation (for example, baseline metabolism, proportions of hepatocytes vs. cholangiocytes), while enabling further hepatic receptor pathway activation (for example, PXR and CAR) in response to chemical exposure. 48 hours after plating, the culture medium was replaced with HepaRG Serum-Free Incudtion Media. Cells were exposed to each test chemical in duplicate and maintained in CO2 incubators for another 48 hours. Chemical plates were thawed to room temperature and 200x concentrations of treatment groups were prepared. 8-point conentration-reponse curves were made with the highest exposure at 100 uM, followed by half-log dilutions, all in 0.5% DMSO. Each test plate contained variouse controls, induction positive controls (1mM phenobarbital), cytotoxicity positive controls ([…] aflatoxin B1), vehicle controls (0.5% DMSO), and total lysis controls (0.5% DMSO). Cell morphology images were taken using an Essen IncuCyte FLR automated microscope, with six 96-well plates imaged in about 24 minutes. Images were captured and exported and JPEG files. Spent culture media was transfered to black-well plates for the LDH assay, and remaining media was sorted at -80 C for later use. Cells were treated with RLT buffer and frozen until shipped for gene expression analysis. Total RNA was isolated from the cell suspension in 75 uL of Buffer RLT (Qiagen, Germantown, MD 20874) by Quintiles/Expression Analysis (Durham, NC) using a custom isolation procedure. Total RNA from each plate well was transferred to a preamplification plate. Fluidigm's 96.96 Dynamic ArrayTM (Fluidigm, Amsterdam, the Netherlands) technology was used for gene expression analyses by quantitative reverse transcription polymerase chain reaction (qRT-PCR, performed by Quintiles/Expression Analysis, Durham, NC)89. Standard TaqManTM Assays (Applied Biosystems/ThermoFisher Scientific, Foster City, CA) were used to assess the expression of 93 genes selected based on their selectivity and sensitivity to important hepatic receptors known to be modulated by environmental chemicals; importance in human hepatocyte functionality; and hepatotoxicity. […]

Compound	outcome	AC50
Cc1cn([C@H]2C[C@H](N=[N+]=[N-])[C@@H](CO)O2)c(=O)[nH]c1=O	inactive	–
CC(C)(c1cc(Br)c(O)c(Br)c1)c1cc(Br)c(O)c(Br)c1	inactive	–
Cc1ccc(C(C)C)cc1	inactive	–
O=C1c2ccccc2C(=O)N1CCc1noc(-c2ccc(CN3CCCCCC3)s2)n1	inactive	–
CO[C@H]1/C=C/O[C@@]2(C)Oc3c(C)c(O)c4c(O)c(c(/C=N/N5CCN(C)CC5)c(O)c4c3C2=O)NC(=O)/C(C)=C\C=C\[C@H](C)[C@H](O)[C@@H](C)[C@@H](O)[C@@H](C)[C@H](OC(C)=O)[C@@H]1C	inactive	–
CC[C@@H]1C[C@H](N(Cc2cc(C(F)(F)F)cc(C(F)(F)F)c2)C(C)=O)c2cc(C(F)(F)F)ccc2N1C(=O)OC(C)C	inactive	–
CC(O)CC(C)(C)O (stereo not given)	inactive	–
Clc1ccccc1C(c1ccccc1)(c1ccccc1)n1ccnc1	–	15.8 µM (active)
CCCCCCCCCCCCO	inactive	–
O=C(OCCCCCCOC(=O)c1ccccc1)c1ccccc1	inactive	–
Cc1c2ccccc2c(C)c2c1ccc1ccccc12	–	19.9 µM (active)
CC(C)(O)c1ccc(CNC(=O)c2cccnc2Oc2ccc3nonc3c2)cc1	inactive	–
c1ccc2ccccc2c1	inactive	–
O=C(O)c1ccccc1-n1cc(C(=O)O)c(=O)c2cc(Nc3c(F)cc(F)cc3Cl)c(Cl)cc21	inactive	–
CC[C@H](NC(=O)c1cc(F)ccc1NS(=O)(=O)c1cccc2cccnc12)c1ccccc1	–	11.5 µM (active)
Cc1cc2c(cc1C(F)(F)F)N(C(=O)Nc1ccc(Oc3cccnc3C)nc1)CC2	inactive	–
CCCCCCCCCC(=O)O	inactive	–
CCCCCc1ccc(N)cc1	inactive	–
CCCCCCCCOc1ccc(C(=O)c2ccccc2)c(O)c1	inactive	–
CN(C)C(=O)C1(N2CCCCC2)CCN(CC[C@@]2(c3ccc(Cl)c(Cl)c3)CN(C(=O)c3ccccc3)CCO2)CC1	–	25.3 µM (active)

Compound	outcome	AC50
COCC(C)OCC(C)OCC(C)O (stereo not given)	inactive	–
CCOC(=O)O[C@H](C)OC(=O)c1ccc2c(c1)cc(C(=O)NC1CCN(C(C)C)CC1)n2Cc1cc(-c2ccc(Cl)s2)on1	inactive	–
C[C@]12CC[C@@H]3c4ccc(O)cc4CC[C@H]3[C@@H]1CCC2=O	–	22.4 µM (active)
NCc1cccc(C2CCN(C(=O)c3ccc(C#Cc4ccccc4F)o3)CC2)c1	inactive	–
Cc1cccc2ccccc12	inactive	–
Cc1ccc2oc(CN(Cc3ccccc3)C(=O)Nc3c(F)cc(F)cc3F)c(-c3ccc(Cl)cc3)c2c1	inactive	–
c1ccc2n[nH]nc2c1	inactive	–
Cc1oc2c(NC(=O)c3c(Cl)cccc3Cl)cccc2c1C(C)(C)O	inactive	–
O=c1[nH]sc2ccccc12	inactive	–
O=C(Nc1ccc(Cl)cc1)Nc1ccc(Cl)c(Cl)c1	–	50 µM (active)
c1ccc(C[n+]2cccc3ccccc32)cc1	inactive	–
CCCCOC(=O)CC(CC(=O)OCCCC)(OC(C)=O)C(=O)OCCCC	inactive	–
O=c1c(-c2ccc(O)cc2)coc2cc(O)cc(O)c12	inactive	–
CC/C(=C(/CC)c1ccc(O)cc1)c1ccc(O)cc1	inactive	–
Cc1occc1C(=O)Nc1ccc(C(=O)N2CCC(F)(F)/C(=C\C(=O)N3CCC(N4CCCCC4)CC3)c3ccccc32)cc1	inactive	–
CCCCCCCCCCCO	inactive	–
O=C1CCC(C2CCCCC2)CC1	inactive	–
CN(C[C@@H](CC[N+]12CCC(C3CCCCC3)(CC1)CC2)c1ccc(Cl)c(Cl)c1)C(=O)c1cc(C(F)(F)F)cc(C(F)(F)F)c1	inactive	–
C[C@]12CC[C@@H]3c4ccc(O)cc4CC[C@H]3[C@@H]1CC[C@H]2O	inactive	–
CN1C(=O)CC[C@H]1c1cccnc1	inactive	–
